Assay results reported in PubChem BioAssay (NCATS).
“And” between values parts separate entries of the source, which are not always exact repeats. Equal entries are not always repeated. Records with an inconclusive call do not appear. Where a call stands in place of a potency, no number is given. The source made the active and inactive calls.

Target: Peroxisome proliferator-activated receptor delta (Homo sapiens) (UniProt Q03181)
Test: qHTS assay for small molecule antagonists of peroxisome proliferator-activated receptor delta signaling (AID 588535; active = well fitted inhibition curve with a large enough effect in the signal ratio, with a control signal flat, not every such curve was filed as active; the % refers to the signal ratio)
Settings: HEK293T PPARd-UAS-bla, beta-lactamase FRET ratio, 18 h; series mostly up to 76.7 µM
Procedure, shortened: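 HEK293T PPAR-delta-UAS-bla cells, 4000/well, 2% charcoal/dextran FBS; 5 h 37 C; cpd titration; 18 h 37 C; CCF4 2 h RT; FI 460/530 nm; Hill fit → IC50, efficacy.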

Sequence of Peroxisome proliferator-activated receptor delta (Homo sapiens) (Q03181 whole entry, looked up): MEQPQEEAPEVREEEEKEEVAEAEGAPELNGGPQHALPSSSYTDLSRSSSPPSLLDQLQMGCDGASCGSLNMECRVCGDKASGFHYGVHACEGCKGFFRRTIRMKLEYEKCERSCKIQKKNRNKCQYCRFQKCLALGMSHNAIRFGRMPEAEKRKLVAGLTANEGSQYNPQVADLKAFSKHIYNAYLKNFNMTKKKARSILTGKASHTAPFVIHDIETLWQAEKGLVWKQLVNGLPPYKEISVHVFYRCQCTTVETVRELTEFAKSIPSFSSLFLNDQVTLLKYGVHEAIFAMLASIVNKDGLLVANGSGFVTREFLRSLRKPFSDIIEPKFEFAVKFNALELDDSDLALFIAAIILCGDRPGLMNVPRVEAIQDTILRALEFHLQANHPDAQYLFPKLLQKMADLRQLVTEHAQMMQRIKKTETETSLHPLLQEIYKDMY

| SMILES | outcome |
| --- | --- |
| CN(C)c1ccc(C2(c3ccc(N(C)C)cc3)OC(=O)c3cc(N(C)C)ccc32)cc1 | inactive |
| O=C=Nc1ccc(Cc2ccc(N=C=O)cc2)cc1 | inactive |
| O=Cc1ccc(Cl)c(Cl)c1 | inactive |

Target: Peroxisome proliferator-activated receptor gamma (Homo sapiens) (UniProt P37231)
Sequence (P37231 whole entry, looked up): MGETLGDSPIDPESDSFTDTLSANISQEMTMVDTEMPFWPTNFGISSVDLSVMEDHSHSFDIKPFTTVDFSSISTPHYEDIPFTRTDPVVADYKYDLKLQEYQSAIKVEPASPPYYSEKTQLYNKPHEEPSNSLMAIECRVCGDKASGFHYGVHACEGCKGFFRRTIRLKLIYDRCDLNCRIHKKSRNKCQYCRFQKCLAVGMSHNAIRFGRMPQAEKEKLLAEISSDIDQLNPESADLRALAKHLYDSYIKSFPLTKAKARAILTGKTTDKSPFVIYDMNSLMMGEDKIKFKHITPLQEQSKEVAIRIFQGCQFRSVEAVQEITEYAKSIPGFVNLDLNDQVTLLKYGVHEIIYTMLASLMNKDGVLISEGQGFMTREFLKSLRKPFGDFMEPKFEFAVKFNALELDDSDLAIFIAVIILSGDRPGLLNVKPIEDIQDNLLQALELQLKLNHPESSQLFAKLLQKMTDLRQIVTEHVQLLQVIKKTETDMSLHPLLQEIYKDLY
Test: qHTS assay for small molecule agonists of peroxisome proliferator-activated receptor gamma signaling (AID 588536; active = well fitted curve in the direction sought with a large enough effect in the signal ratio, with a control signal flat, not every such curve was filed as active; the % refers to the signal ratio)
Settings: HEK293 PPARg-UAS-bla, beta-lactamase ratio, 16 h, percent of rosiglitazone response, DMSO as zero; series mostly up to 76.7 µM
Procedure, shortened: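 Ratiometric blue/green fluorescence (405 nm excitation; 460 and 530 nm emission) from CCF4-loaded HEK293 reporter cells serves as signal. Exposure to test compounds lasts 16 h at 37 C in medium containing 1% charcoal/dextran-treated serum.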

| SMILES | outcome |
| --- | --- |
| CN(C)c1ccc(C2(c3ccc(N(C)C)cc3)OC(=O)c3cc(N(C)C)ccc32)cc1 | inactive |
| O=C1OC2(c3cc(Br)c(O)c(Br)c3Oc3c2cc(Br)c(O)c3Br)c2c(Cl)c(Cl)c(Cl)c(Cl)c21 | inactive |
| ClC1=C(Cl)C(Cl)(Cl)C(Cl)=C1Cl | inactive |
| O=Cc1ccc(Cl)c(Cl)c1 | inactive |

Target: Peroxisome proliferator-activated receptor gamma (Homo sapiens) (UniProt P37231)
Test: qHTS assay for small molecule antagonists of peroxisome proliferator-activated receptor gamma signaling (AID 588537; active = well fitted inhibition curve with a large enough effect in the signal ratio, with a control signal flat, not every such curve was filed as active; the % refers to the signal ratio; also: potency is read from the fitted curve at half-maximal effect)
Settings: HEK293 PPARg-UAS-bla, beta-lactamase ratio, antagonist mode; series mostly up to 76.8 µM
Procedure, shortened: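 Antagonist mode, beta-lactamase reporter in HEK293; charcoal/dextran FBS 1%; 3000 cells/well, 37 C 6-6.5 h; cpd titration + rosiglitazone 50 nM final, 16 h 37 C; CCF4, 2 h RT; 460/530 nm; Hill fit → IC50, efficacy.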

| SMILES | Potency |
| --- | --- |
| CN(C)c1ccc(C2(c3ccc(N(C)C)cc3)OC(=O)c3cc(N(C)C)ccc32)cc1 | inactive |
| Cc1cc(O)c(C(C)(C)C)cc1Sc1cc(C(C)(C)C)c(O)cc1C | 39.8 µM (active) and 25.1 µM (active) |
| ClC1=C(Cl)C(Cl)(Cl)C(Cl)=C1Cl | inactive |
